From PubChem
The list is a sample of the results.
aSyn 5UTR act = Activators working through SNCA 5'UTR binding (MLPCN); alpha-synuclein 5'UTR reporter, activators screen; activity score, % (tested at 7.5 µM), hits read low; 7.1% of 300,000 active; in the data active means activity score below about -60%
Each line names hits and unclear results; the compound was inactive in the other large screens.

CN(Cc1ccc(F)cc1)C(=O)CCc1nnc(-c2ccccc2)o1	aSyn 5UTR act -90.5
O=c1[nH]n(Cc2ccccc2)c(=O)c2ccccc12	aSyn 5UTR act -68.0
COC(=O)c1ccc(NC(=O)C(=O)N2CCCC2)cc1	aSyn 5UTR act -148
Cc1ccc2nc(SCC(=O)c3ccc(Cl)s3)[nH]c2c1	aSyn 5UTR act -66.2
Cc1ccc(-n2c(C)cc(C(=O)COC(=O)c3c(C)noc3C)c2C)cc1	aSyn 5UTR act -199
Clc1ccc2oc(-c3cccnc3)nc2c1	aSyn 5UTR act -119
Cc1ccc(-c2nn(-c3ccccc3)cc2CO)o1	aSyn 5UTR act -82
Cc1nc(N)sc1N=Nc1ccccc1C(F)(F)F	aSyn 5UTR act -184.2
O=C(O)CSCC(=O)Nc1ccc(C2CCCCC2)cc1	none
CC(=O)c1cccc(NC(=O)CSc2ccc(-c3ccc4c(c3)OCO4)nn2)c1	aSyn 5UTR act -87.0
Cn1nc(/C=C/c2ccccc2)ccc1=O	aSyn 5UTR act -189.7
O=C(COc1ccc(F)cc1)c1ccc2c(c1)CCCC2	aSyn 5UTR act -133
OCC(O)/C=N/Nc1nc2ccccc2s1 (stereo not drawn)	aSyn 5UTR act -72
O=C(CSc1nnc(NC(=O)c2ccccc2F)s1)NCc1ccc(F)cc1	aSyn 5UTR act -84
Cc1ccccc1OCc1nc2c3cnn(C)c3ncn2n1	aSyn 5UTR act -152
COC(=O)c1ccc(S(=O)(=O)N2CCc3ccccc32)cc1	aSyn 5UTR act -96
CCCCOc1ncnc2c1[nH]c1ccc(C)cc12	aSyn 5UTR act -93.4
CN1CCc2c(sc(/N=C/c3cc(Cl)ccc3O)c2C#N)C1	aSyn 5UTR act -157
Clc1ccc(CSc2snnc2-c2ccccc2)c(Cl)c1	aSyn 5UTR act -121
C/[N+]([O-])=C/c1c(OCc2ccc(Cl)cc2Cl)ccc2ccccc12	aSyn 5UTR act -72.1
CC(=O)Nc1nc(-c2ccc(Cl)cc2)ns1	aSyn 5UTR act -206.4
COc1ccccc1/C=N/NC(=O)c1csc(C)c1C	aSyn 5UTR act -78
O=C(/C=C/c1ccco1)Nc1cccc(NC(=O)/C=C/c2ccco2)n1	aSyn 5UTR act -193
CC(C)N1CCC2(CC1)N=C(c1ccc3c(c1)OCO3)CC(c1cc(Cl)ccc1O)N2 (stereo not drawn)	aSyn 5UTR act -173
Nc1cc(N)nc(SCC(=O)N2CCc3ccccc32)n1	aSyn 5UTR act -87.5
O=C(N/N=C/c1c[nH]c2ccccc12)c1sc2ccccc2c1Cl	aSyn 5UTR act -69
O=C(CSCc1ccccc1Cl)N1CCN(c2ccccn2)CC1	aSyn 5UTR act -82.0
O=C(Nc1cc2c(cc1Br)OCCCO2)c1ccccc1	aSyn 5UTR act -104.4
COc1c(C(=O)NNC(=O)c2ccccc2)csc1Br	aSyn 5UTR act -82.4
CCSc1nnc(NC(=O)c2csc(C)c2)s1	aSyn 5UTR act -176
Cc1ccccc1COc1ccc(/C=N/NC(=O)c2nnn(-c3nonc3N)c2CN2CCC(C)CC2)cc1	aSyn 5UTR act -78
CCN(CC)c1ccc(C=N/C(C#N)=C(\N)C#N)cc1	aSyn 5UTR act -138.1
Cc1nc2ccccc2nc(=O)c1NNc1ccccc1	aSyn 5UTR act -240.8
CCOc1ccccc1OCCCOc1ccc(C)cc1Cl	aSyn 5UTR act -111
Cc1ccc(OC(=O)c2ccc(S(=O)(=O)N(C)C)cc2)c(-n2nc3ccccc3n2)c1	aSyn 5UTR act -194.8
O=C(Oc1ccc2cc(Br)ccc2c1)N1CCCCCC1	aSyn 5UTR act -169
O=C(c1cnc2nc3ccccc3n2c1)c1cc(F)ccc1O	aSyn 5UTR act -78
Cc1ccc(C)c(NC(=O)/C(C#N)=C/c2cn(CC(=O)NCc3ccco3)c3ccccc23)c1	none
COc1ccc(Nc2nc(-c3cccs3)cs2)c(OC)c1	aSyn 5UTR act -196
CCCc1cc(-c2nc(N)ncc2-c2ccc3c(c2)OCCCO3)c(O)cc1OC	none
COC(=O)c1cc(CSc2nc3ccccc3[nH]2)oc1C	aSyn 5UTR act -173
O=C(Nc1ccc2c(c1)OCO2)c1cc(-c2ccc(O)cc2)on1	aSyn 5UTR act -158
NC(=S)N/N=C/c1cccc(O)c1O	aSyn 5UTR act -94.0
COc1ccccc1NC(=S)N/N=C/c1cccc(C)c1	aSyn 5UTR act -66.4
C(=N\Nc1nc2ccccc2s1)/c1cccs1	aSyn 5UTR act -212
O=c1c(-c2ccc(F)cc2)coc2c3c(ccc12)OCCO3	aSyn 5UTR act -128
CN=c1scc(-c2ccc(OC)cc2)n1/N=C(\C)c1cccnc1	aSyn 5UTR act -156
O=C1CCCCC/C1=N/Nc1ccc(OCc2ccccc2)cc1	aSyn 5UTR act -74.0
CCOC(=O)c1cc2cc3ccccc3cc2[nH]1	aSyn 5UTR act -299.7
CC(C)(C)n1cnc2cc(NC(=O)c3ccc(Cl)cc3)ccc21	aSyn 5UTR act -138
CS(=O)(=O)Nc1cccc(-c2cnc3ccccc3n2)c1	aSyn 5UTR act -153
COc1ccc(-c2nnc(SCC(=O)c3ccc[nH]3)n2-c2ccccc2)cc1	aSyn 5UTR act -70
C=C(C)CSc1nnc(-c2ccc(OC)cc2)n1N	aSyn 5UTR act -103
COc1ccc(Oc2ccc(/C=C/C(=O)c3ccc(O)cc3)cc2[N+](=O)[O-])cc1	aSyn 5UTR act -97
CCOC(=O)c1ccccc1NC(=O)CSc1nc2ccccc2o1	aSyn 5UTR act -87.6
